From PubChem BioAssay AID1259343 (VanderVen Lab, College of Veterinary Medicine, Cornell …, 2017) come the findings set out here.

Screen size: about 6,200 compounds; about 2,900 (47%) were called active. The set was probably picked from earlier hits. The list shows a part of the results. Unmarked numbers belong to inactive results. No stated cut-off is given here; in the data, active means inhibition above about 50%; inactive means the rest.

The test can be described thus: Mycobacterium tuberculosis growth inhibition, primary screen (AID 1259343). The note with it: inhibition: at 10 µM, active compounds read high; outcome: 10 uM.
Usually inhibition stands for the change of the read-out against control, counted positive when it falls. On to `Cc1c(O)cccc1C(=O)NC1CC(=O)N(CC2CCCCC2)C1` (stereo not drawn), for which the inhibition was -18.6%.
Regarding `O=C(OCC(=O)N1CCCC1)c1ccc([N+](=O)[O-])o1`, the inhibition is 39%.
For `CNc1cnc(-c2ccc(O)cc2C)cn1`, the inhibition is 9.26%.
With `FC(F)Oc1ccc(N=C2SCC3CCCCN23)cc1` (stereo not drawn), the inhibition is 82.4% (active).
As to `Fc1ccccc1CSc1ncnc2c1nnn2Cc1ccccc1F`, the inhibition is 94.8% (active).
On to `CCC(=O)Nc1cc(-c2cccs2)nn1-c1nc(C)cc(=O)[nH]1`, for which the inhibition was 99.9% (active).
With `COc1ccc(-c2nc3ccccc3c(=O)o2)cc1[N+](=O)[O-]`, the inhibition is 83.1% (active).
As for `CC(C)(CC(=O)O)CC(=O)N1CCC2(CC1)OCc1cc(-c3ccc(C(F)(F)F)cc3)ccc1O2`, the inhibition is 58% (active).
As for `Cc1c(-c2cccc(NC(=O)Nc3ccccc3)c2)nc2ncccn12`, the figure is 18.8%; as for `Cc1nc(-n2nc(-c3cccs3)cc2NC(=O)c2ccccc2Cl)[nH]c(=O)c1C`, 61% (active); as for `c1nc(NC2CCCCCC2)c2c3c(sc2n1)CCCC3`, 94.5% (active).
Take `OCC1(CCc2ccccc2)CCCN(c2ncnc3sccc23)C1` (stereo not drawn): the inhibition is 22.8%.
On to `CCc1ccc(CN(C)Cc2nc(Cc3ccccc3F)no2)cc1`, for which the inhibition was 71% (active).
Turning to `O=C(NC(=S)Nc1cc(Cl)c(Cl)cc1Cl)C1CC1`, the inhibition was 82.6% (active).
As to `CN(Cc1cc(-c2ccccc2)no1)Cc1cccc2nonc12`, the inhibition is 27.9%.
Turning to `O=C(c1c(F)c(F)cc(F)c1F)N1CCC(Cc2ccc(C(F)(F)F)cc2)CC1`, the inhibition was 71.6% (active).
For the compound `O=C(CCN1CCCCC1c1cccnc1)Nc1nc2ccccc2s1` (stereo not drawn), the inhibition was 35.6%.
Regarding `O=S(=O)(c1cccc(Br)c1)N1CCCN(c2ncc(C(F)(F)F)cc2Cl)CC1`, the inhibition is 45%.
`O=c1[nH]nc2nc(N3CCCCC3)nc(N3CCCCC3)n12`: the inhibition is 18.9%.
As for `Cc1[nH]c2ccccc2c1N=Nc1ccc2c(c1)OCO2`, the inhibition was 89.7% (active).
For `CCOc1ccccc1NC(=O)N1CCN(CCCOC(c2ccc(Cl)cc2)c2ccc(Cl)cc2)CC1` the value was 16.6%; for `Clc1cccc(N2CCN(C3CCCN(Cc4ccc5nsnc5c4)C3)CC2)c1` (stereo not drawn), 75.5% (active).
`CCOc1ccc(-c2ccc(=O)n(Cc3ccccc3)n2)cc1`: the inhibition is 41.1%.
Consider `O=C(NNC1c2ccccc2-c2ccccc21)c1ccccc1`, for which the inhibition is 32.6%.
As for `Cc1ccc(-n2[nH]c(C)c(N=Nc3cccc(-c4cccc(C(=O)O)c4)c3O)c2=O)cc1C`, the inhibition is 83.7% (active).
On to `CC(C)CSc1nnc(C2CCCCC2)o1`, for which the inhibition was -1.92%.
On to `Cc1cc(C2=NNC(=NCC3CCCO3)SC2)c(C)n1Cc1cccs1` (stereo not drawn), for which the inhibition is 23.6%.
Regarding `CC(=O)C1=NN(c2ccccc2)C2C(=O)N(c3ccc(Br)cc3)C(=O)C12` (stereo not drawn), the inhibition was 14.1%.
As for `O=C(c1cc(F)cc(F)c1)N1CCOC(COc2cccc(C(F)(F)F)c2)C1` (stereo not drawn), the figure is 84.5% (active); as for `CCOc1cccc(OCCOc2cccc(Br)c2)c1`, 36.5%; as for `Cc1ccccc1CNc1cccc([N+](=O)[O-])c1`, 35.8%.
On to `Cc1ccccc1Cn1c(C)c(C(=O)NCc2ccccc2C(F)(F)F)sc1=O`, for which the inhibition is 65.1% (active).
As for `O=C(NCC12CC3CC(CC(C3)C1)C2)c1ccccc1`, the figure is 25.9%.
